TRPM1 prom inh = inhibitors of MITF-driven TRPM1 promoter in melanoma cells. 0.83% of 330,000 active. SK-MEL-5 TRPM1 promoter luciferase, 24 h. AID 488899. inhibition, % at 12.5 µM;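 active = mean inhibition across replicates of 60% or more, whatever share of single replicates reaches that level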
Peg3 promoter = reduces Peg3 promoter-driven luciferase expression in HeLa; 1.7% of 360,000 active; HeLa PEG-Prom luciferase reporter, luminescence, overnight; inhibition, % at 20 µM;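 active = inhibition of at least 50% at 20 µM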
HIF-2a inh = blocks HIF-2a reporter activity; 0.72% of 360,000 active; inhibition, % at 18.8 µM; 786-0 RCC cells HIF-2a reporter, luciferase luminescence, overnight;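 active = inhibition of the luminescence signal of 40% or more relative to plate controls, in a single-dose primary screen at 18.75 µM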
ABHD5-PLIN5 inh = inhibitors of human ABHD5-perilipin-5 interaction | AID 602281 | 0.78% of 360,000 active | inhibition, % at 4 µM | Split G. princeps luciferase complementation, luminescence, 4 h;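 active = inhibition above the mean inhibition across every tested compound plus 3 SD, cut at about 22% in these data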;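 also: 0% = DMSO only wells and the 100% control is not disclosed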
Target sequence (Q00G26 whole entry, looked up): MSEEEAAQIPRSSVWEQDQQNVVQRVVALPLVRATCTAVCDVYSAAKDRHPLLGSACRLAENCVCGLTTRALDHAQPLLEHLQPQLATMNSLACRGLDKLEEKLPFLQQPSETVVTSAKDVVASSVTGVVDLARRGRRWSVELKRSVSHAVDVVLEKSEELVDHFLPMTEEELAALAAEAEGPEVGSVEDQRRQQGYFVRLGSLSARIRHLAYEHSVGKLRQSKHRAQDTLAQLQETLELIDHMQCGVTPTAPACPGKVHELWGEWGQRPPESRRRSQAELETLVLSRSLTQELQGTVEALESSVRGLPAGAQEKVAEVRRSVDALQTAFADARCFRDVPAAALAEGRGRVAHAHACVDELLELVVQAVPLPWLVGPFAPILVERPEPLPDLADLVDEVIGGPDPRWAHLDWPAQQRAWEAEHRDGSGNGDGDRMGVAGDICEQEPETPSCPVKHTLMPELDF
Target sequence (Q8WTS1 whole entry, looked up): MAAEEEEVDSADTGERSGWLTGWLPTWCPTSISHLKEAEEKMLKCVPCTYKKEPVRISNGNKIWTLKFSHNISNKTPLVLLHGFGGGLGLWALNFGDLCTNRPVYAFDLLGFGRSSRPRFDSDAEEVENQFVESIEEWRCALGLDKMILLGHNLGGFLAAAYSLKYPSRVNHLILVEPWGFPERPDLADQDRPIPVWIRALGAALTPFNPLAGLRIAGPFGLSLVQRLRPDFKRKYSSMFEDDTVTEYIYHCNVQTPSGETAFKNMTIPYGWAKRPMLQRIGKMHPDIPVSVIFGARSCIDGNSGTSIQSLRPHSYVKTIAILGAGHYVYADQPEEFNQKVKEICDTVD
CF NFkB inh = cystic fibrosis NF-kB activation inhibition; KKLEB NF-kB-GFP reporter, PAF-induced, GFP fluorescence overnight; inhibition, % at 5 µM; 0.86% of 360,000 active; AID 588850;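 active = at least 50% inhibition at 5 µM, scaled per plate between neutral and stimulator controls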;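 also: PAF is a Pseudomonas aeruginosa culture filtrate used as stimulus; plate controls were PAF-stimulated DMSO wells for no effect and unstimulated DMSO wells for full effect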
KKLEB cytotox = counter-screen for CF NF-kB inhibitors: cytotoxicity; activity change (cytotoxicity), % at 5 µM; 0.36% of 360,000 active; AID 602141; KKLEB CF airway cells viability, ATPlite luminescence, overnight; hits give low values; cells stimulated with P. aeruginosa culture filtrate;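 active = corrected activity change at or below -50% at 5 µM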
CF NFkB inh conf = confirmation of cystic fibrosis induced NF-kB inhibitors. shares compounds with CF NFkB inh. KKLEB CF airway cells, PAF-induced NF-kB-GFP fluorescence, overnight. inhibition, % at 5 µM. 64% of 1,300 active; in the data active = inhibition above about 40%;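 also: stimulus PAF is a Pseudomonas aeruginosa filtrate and not platelet activating factor; plate controls were DMSO wells with stimulus for no effect and unstimulated DMSO wells for full effect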
ABHD5 PLIN5 conf = confirmation of human ABHD5-PLIN5 interaction inhibitors | biochemical ABHD5-PLIN5 interaction, luminescence | 67% of 2,200 active | AID 651612 | inhibition, % at 4 µM | shares compounds with ABHD5-PLIN5 inh; in the data active = inhibition above about 23%;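 also: 0% = DMSO vehicle wells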
HNF4 split-luc = HNF4 split-luciferase signal hit, counter-screen. shares compounds with ABHD5-PLIN5 inh. 77% of 2,200 active. inhibition, % at 4 µM. AID 651674. HNF4 dimerization, luminescence, biochemical;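 active = mean inhibition across replicate wells exceeding the computed hit threshold, cut at about 13% in these data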;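 also: light from luciferase halves that rejoin when HNF4 fusion proteins dimerize; 0% = DMSO only wells and the 100% control is not given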
* = called active by the depositor. A selection: hits, their analogues and other compounds. The true share with any hit is near 3.1%.

How did Cc1nc([N+](=O)[O-])c(Sc2nc3ccc([N+](=O)[O-])cc3[nH]2)n1Cc1ccccc1 do in these assays?
TRPM1 prom inh: -6.3; Peg3 promoter: -0.2; HIF-2a inh: 18.8; ABHD5-PLIN5 inh: 27.7*; CF NFkB inh: 70.3*; KKLEB cytotox: -49.8; CF NFkB inh conf: 54.7*; ABHD5 PLIN5 conf: 45.4*; HNF4 split-luc: 37.6*

How did COc1ccc(/C=C/C(=O)c2cc(F)ccc2OC(=O)c2ccccc2OC)cc1OC do in these assays?
TRPM1 prom inh: 44.8; Peg3 promoter: 52.2*; HIF-2a inh: 75.7*; ABHD5-PLIN5 inh: 62.7*; CF NFkB inh: 70.6*; KKLEB cytotox: -22.8; CF NFkB inh conf: 42.5*; ABHD5 PLIN5 conf: 77.6*; HNF4 split-luc: 59.9*

What do the screens show for `CCc1nnc(NC(=O)c2cc([N+](=O)[O-])ccc2N2CCOCC2)s1`?
TRPM1 prom inh: -13.0; Peg3 promoter: 4.2; HIF-2a inh: 14.2; ABHD5-PLIN5 inh: -0.4; CF NFkB inh: -2.2; KKLEB cytotox: -0.4

Results for CC1CCN(S(=O)(=O)c2ccc(NC(=O)[C@@H]3CCCN3C(=O)c3cccs3)cc2)CC1 ?
TRPM1 prom inh: 0.6; Peg3 promoter: 10.0; HIF-2a inh: 9.2; ABHD5-PLIN5 inh: -23.2; CF NFkB inh: 24.5; KKLEB cytotox: -11.0

How did CCCCCCCCNS(=O)(=O)CCNCCc1ccccc1 do in these assays?
TRPM1 prom inh: 11.3; Peg3 promoter: 27.0; HIF-2a inh: -2.5; ABHD5-PLIN5 inh: -0.9; CF NFkB inh: 5.5; KKLEB cytotox: -2.9

How did CC(C)(C)c1ccc(C(=O)CC(Sc2ccc(Cl)cc2)C(=O)O)cc1 (stereo not given) do in these assays?
TRPM1 prom inh: 8.5; Peg3 promoter: 27.9; HIF-2a inh: 25.9; ABHD5-PLIN5 inh: 85.5*; CF NFkB inh: 88.1*; KKLEB cytotox: -15.9; CF NFkB inh conf: 4.0; ABHD5 PLIN5 conf: 54.4*; HNF4 split-luc: 97.5*

What do the screens show for `O=C(NNC(=O)c1n[nH]c2ccccc12)c1ccccc1`?
TRPM1 prom inh: -25.0; Peg3 promoter: -34.2; HIF-2a inh: 7.1; ABHD5-PLIN5 inh: 0.0; CF NFkB inh: -1.5; KKLEB cytotox: 6.7

What do the screens show for `O=C(CCN1C(=O)COc2ccccc21)NCCCN1CCCC1`?
TRPM1 prom inh: 11.4; Peg3 promoter: -20.8; HIF-2a inh: 6.7; ABHD5-PLIN5 inh: 0.1; CF NFkB inh: 18.9; KKLEB cytotox: -0.6

What do the screens show for `CC(C)CCNC(=O)C(c1ccc(O)cc1)N(Cc1ccco1)C(=O)CCC(=O)Nc1nccs1` (stereo not given)?
TRPM1 prom inh: 2.8; Peg3 promoter: 1.9; HIF-2a inh: 16.2; ABHD5-PLIN5 inh: -1.1; CF NFkB inh: 12.8; KKLEB cytotox: -6.2

How did O=C(COC(=O)c1ccc(Br)cc1)NC(=O)NCc1ccccc1 do in these assays?
TRPM1 prom inh: -0.4; Peg3 promoter: -2.2; HIF-2a inh: 13.0; ABHD5-PLIN5 inh: -3.2; CF NFkB inh: 3.2; KKLEB cytotox: 13.3

What do the screens show for `COC(=O)C1=C(C)NC(C)=C(C(=O)OCC(C)C)C1c1ccccc1[N+](=O)[O-]` (stereo not given)?
TRPM1 prom inh: 19.4; Peg3 promoter: 32.5; HIF-2a inh: 25.1; ABHD5-PLIN5 inh: 35.7*; CF NFkB inh: 83.2*; KKLEB cytotox: -0.6; CF NFkB inh conf: 58.1*; ABHD5 PLIN5 conf: 35.5*; HNF4 split-luc: 94.7*

Results for Cc1ccc(SCC(=O)Nc2ccc(F)cc2[N+](=O)[O-])cc1C ?
TRPM1 prom inh: -5.1; Peg3 promoter: 8.0; HIF-2a inh: -8.6; ABHD5-PLIN5 inh: 10.2; CF NFkB inh: 0.0; KKLEB cytotox: -3.5

What do the screens show for `COc1cccc(OC)c1NC(=O)C1CCCN1C(=O)Nc1ccccc1Cl` (stereo not given)?
TRPM1 prom inh: 2.6; Peg3 promoter: -7.8; HIF-2a inh: 4.9; ABHD5-PLIN5 inh: 6.0; CF NFkB inh: -16.8; KKLEB cytotox: 17.7

Results for CC1(C)CC(=O)C=C(NC2=CC3OC(c4ccccc4)OCC3OC2=O)C1 (stereo not given) ?
TRPM1 prom inh: 70.8*; Peg3 promoter: 63.6*; HIF-2a inh: 39.9; ABHD5-PLIN5 inh: 62.9*; CF NFkB inh: 72.4*; KKLEB cytotox: -7.5; CF NFkB inh conf: 52.4*; ABHD5 PLIN5 conf: 85.1*; HNF4 split-luc: 93.8*

Results for CC(=O)C1=C(c2cccc([N+](=O)[O-])c2)N(C(C)=O)n2c(C)nnc2S1 ?
TRPM1 prom inh: 0.0; Peg3 promoter: -88.5; HIF-2a inh: -121.2; ABHD5-PLIN5 inh: 61.4*; CF NFkB inh: 51.8*; KKLEB cytotox: -39.6; CF NFkB inh conf: 22.0; ABHD5 PLIN5 conf: 82.5*; HNF4 split-luc: 47.3*

How did C=C1C(=O)[C@]23C[C@H]1CCC2[C@]1(C)C(=O)CC[C@@](C)(C(=O)O)C1C[C@@H]3O (stereo not given in full) do in these assays?
Peg3 promoter: 61.1*; HIF-2a inh: 13.3; ABHD5-PLIN5 inh: 46.4*; CF NFkB inh: 70.7*; KKLEB cytotox: -13.2; CF NFkB inh conf: 85.8*; ABHD5 PLIN5 conf: 40.8*; HNF4 split-luc: 100.4*

How did CCN(CCCc1ccccc1)CCCc1ccccc1 do in these assays?
TRPM1 prom inh: -9.5; Peg3 promoter: -9.9; HIF-2a inh: -10.7; ABHD5-PLIN5 inh: 37.9*; CF NFkB inh: 53.6*; KKLEB cytotox: 31.6; CF NFkB inh conf: 4.3; ABHD5 PLIN5 conf: 74.3*; HNF4 split-luc: 32.8*

How did COc1ccc2nc(COC(=O)c3cccs3)c(C(C)=O)[n+]([O-])c2c1 do in these assays?
TRPM1 prom inh: 5.0; Peg3 promoter: 19.0; HIF-2a inh: 17.3; ABHD5-PLIN5 inh: -3.2; CF NFkB inh: 11.8; KKLEB cytotox: -13.2

Results for O=C(C#Cc1ccccc1)c1ccccc1 ?
Peg3 promoter: 100.0*; HIF-2a inh: 5.5; ABHD5-PLIN5 inh: 25.1*; CF NFkB inh: 99.3*; KKLEB cytotox: -28.2; CF NFkB inh conf: 43.5*; ABHD5 PLIN5 conf: 78.4*; HNF4 split-luc: 107.3*

What do the screens show for `Cn1cc([N+](=O)[O-])c(C(=O)Nc2sc3c(c2C#N)CCC3)n1`?
TRPM1 prom inh: 67.7*; Peg3 promoter: -40.8; HIF-2a inh: -12.1; ABHD5-PLIN5 inh: -7.8; CF NFkB inh: 57.9*; KKLEB cytotox: -14.1; CF NFkB inh conf: -82.2

Results for Cc1ccc2c(c1)C(=O)C(=O)N2Cc1ccc(Cl)cc1 ?
TRPM1 prom inh: 13.7; Peg3 promoter: -24.3; HIF-2a inh: -5.2; ABHD5-PLIN5 inh: 33.2*; CF NFkB inh: 53.5*; KKLEB cytotox: -12.5; CF NFkB inh conf: 32.9; ABHD5 PLIN5 conf: 36.6*; HNF4 split-luc: 51.6*
